# ± gives the standard deviation of the averaged measurements.
# What was measured:
# Assay in all cases: promoter activity interaction Z-score (Lux/OD deviation from empty-vector control); higher = stronger promoter induction by the compound
# [1] = system: E. coli BW25113 acrABp lux reporter
# Summary of the method: (§1)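 E. coli BW25113 (wild type or marA, soxS or rob deletion) carrying low-copy luxCDABE promoter reporters grew in 40 µl LB Lennox in 384-well plates at 37°C. Each compound was tested at four 1:2 dilutions in biological duplicates. OD600 and luminescence were read every 30 min for 12 h. Areas were taken over 0–8 h (wild type) or 1–9 h (mutants), and wells below 10% of median growth area were removed. The score is the Z-transformed residual of growth-normalised luminescence fitted against the empty-vector control.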
# [2] = system: E. coli BW25113 marRABp lux reporter
# Summary of the method: as §1
# [3] = system: E. coli BW25113 micFp lux reporter
# Summary of the method: as §1
# [4] = system: E. coli BW25113 ompFp lux reporter
# Summary of the method: as §1
# [5] = system: E. coli BW25113 robp lux reporter
# Summary of the method: as §1
# [6] = system: E. coli BW25113 soxSp lux reporter
# Summary of the method: as §1
# [7] = system: E. coli BW25113 tolCp lux reporter
# Summary of the method: as §1
# [8] = 0.073 µg/ml, genetic background: wild type
# [9] = 0.073 µg/ml, genetic background: ΔmarA
# [10] = 0.073 µg/ml, genetic background: Δrob
# [11] = 0.073 µg/ml, genetic background: ΔsoxS
# [12] = 0.15 µg/ml, genetic background: wild type
# [13] = 0.15 µg/ml, genetic background: ΔmarA
# [14] = 0.15 µg/ml, genetic background: Δrob
# [15] = 0.15 µg/ml, genetic background: ΔsoxS
# [16] = 0.29 µg/ml, genetic background: wild type
# [17] = 0.29 µg/ml, genetic background: ΔmarA
# [18] = 0.29 µg/ml, genetic background: Δrob
# [19] = 0.29 µg/ml, genetic background: ΔsoxS
# [20] = 0.58 µg/ml, genetic background: wild type
# [21] = 0.58 µg/ml, genetic background: ΔmarA
# [22] = 0.58 µg/ml, genetic background: Δrob
# [23] = 0.58 µg/ml, genetic background: ΔsoxS
smiles,measurement,setting,value
COc1cc(Cc2cnc(N)nc2N)cc(OC)c1OC [Trimethoprim],promoter activity interaction Z-score,[1]; [8],0.0131 ± 0.34
same,promoter activity interaction Z-score,[1]; [9],-0.307 ± 0.0077
same,promoter activity interaction Z-score,[1]; [10],-0.0611 ± 0.045
same,promoter activity interaction Z-score,[1]; [11],-0.429 ± 0.0073
same,promoter activity interaction Z-score,[1]; [12],0.297 ± 0.54
same,promoter activity interaction Z-score,[1]; [13],1.43 ± 0.76
same,promoter activity interaction Z-score,[1]; [14],0.162 ± 0.041
same,promoter activity interaction Z-score,[1]; [15],-0.000323 ± 0.14
same,promoter activity interaction Z-score,[1]; [16],0.6 ± 0.73
same,promoter activity interaction Z-score,[1]; [17],-0.763 ± 0.81
same,promoter activity interaction Z-score,[1]; [18],0.526 ± 0.19
same,promoter activity interaction Z-score,[1]; [19],0.701 ± 0.81
same,promoter activity interaction Z-score,[1]; [20],0.577 ± 0.46
same,promoter activity interaction Z-score,[1]; [21],-0.476 ± 0.038
same,promoter activity interaction Z-score,[1]; [22],1.39 ± 0.35
same,promoter activity interaction Z-score,[1]; [23],0.448 ± 0.78
same,promoter activity interaction Z-score,[2]; [8],-0.00717 ± 0.14
same,promoter activity interaction Z-score,[2]; [9],0.354 ± 0.26
same,promoter activity interaction Z-score,[2]; [10],0.118 ± 0.14
same,promoter activity interaction Z-score,[2]; [11],0.299 ± 0.38
same,promoter activity interaction Z-score,[2]; [12],1.11 ± 0.81
same,promoter activity interaction Z-score,[2]; [13],1.71 ± 0.26
same,promoter activity interaction Z-score,[2]; [14],0.43 ± 0.16
same,promoter activity interaction Z-score,[2]; [15],0.811 ± 0.45
same,promoter activity interaction Z-score,[2]; [16],0.921 ± 0.63
same,promoter activity interaction Z-score,[2]; [17],1.36 ± 0.27
same,promoter activity interaction Z-score,[2]; [18],0.367 ± 0.12
same,promoter activity interaction Z-score,[2]; [19],0.729 ± 0.19
same,promoter activity interaction Z-score,[2]; [20],0.146 ± 0.067
same,promoter activity interaction Z-score,[2]; [21],0.423 ± 0.12
same,promoter activity interaction Z-score,[2]; [22],0.143 ± 0.17
same,promoter activity interaction Z-score,[2]; [23],0.484 ± 0.068
same,promoter activity interaction Z-score,[3]; [8],0.711 ± 0.12
same,promoter activity interaction Z-score,[3]; [9],0.728 ± 0.027
same,promoter activity interaction Z-score,[3]; [10],0.665 ± 0.28
same,promoter activity interaction Z-score,[3]; [11],0.533 ± 0.23
same,promoter activity interaction Z-score,[3]; [12],1.86 ± 0.14
same,promoter activity interaction Z-score,[3]; [13],1.1 ± 0.14
same,promoter activity interaction Z-score,[3]; [14],1.29 ± 0.44
same,promoter activity interaction Z-score,[3]; [15],0.842 ± 0.36
same,promoter activity interaction Z-score,[3]; [16],2.75 ± 0.96
same,promoter activity interaction Z-score,[3]; [17],1.9 ± 0.074
same,promoter activity interaction Z-score,[3]; [18],2.28 ± 0.79
same,promoter activity interaction Z-score,[3]; [19],1.33 ± 0.41
same,promoter activity interaction Z-score,[3]; [20],0.997 ± 0.95
same,promoter activity interaction Z-score,[3]; [21],0.388 ± 0.61
same,promoter activity interaction Z-score,[3]; [22],1.15 ± 0.38
same,promoter activity interaction Z-score,[3]; [23],0.825 ± 0.16
same,promoter activity interaction Z-score,[4]; [8],-0.322 ± 0.3
same,promoter activity interaction Z-score,[4]; [9],-1.17 ± 0.5
same,promoter activity interaction Z-score,[4]; [10],-0.297 ± 0.54
same,promoter activity interaction Z-score,[4]; [11],-0.129 ± 0.65
same,promoter activity interaction Z-score,[4]; [12],0.109 ± 0.39
same,promoter activity interaction Z-score,[4]; [13],-0.477 ± 0.78
same,promoter activity interaction Z-score,[4]; [14],0.244 ± 0.7
same,promoter activity interaction Z-score,[4]; [15],0.51 ± 0.81
same,promoter activity interaction Z-score,[4]; [16],0.0831 ± 0.67
same,promoter activity interaction Z-score,[4]; [17],-1.9 ± 0.61
same,promoter activity interaction Z-score,[4]; [18],-0.0302 ± 1
same,promoter activity interaction Z-score,[4]; [19],0.395 ± 1.3
same,promoter activity interaction Z-score,[4]; [20],-0.896 ± 0.32
same,promoter activity interaction Z-score,[4]; [21],-0.897 ± 0.46
same,promoter activity interaction Z-score,[4]; [22],0.0886 ± 0.83
same,promoter activity interaction Z-score,[4]; [23],-1.15 ± 0.39
same,promoter activity interaction Z-score,[5]; [8],0.791 ± 0.3
same,promoter activity interaction Z-score,[5]; [9],0.875 ± 0.23
same,promoter activity interaction Z-score,[5]; [10],2.11 ± 0.058
same,promoter activity interaction Z-score,[5]; [11],0.238 ± 1.1
same,promoter activity interaction Z-score,[5]; [12],3.64 ± 0.82
same,promoter activity interaction Z-score,[5]; [13],3.37 ± 0.44
same,promoter activity interaction Z-score,[5]; [14],4.81 ± 0.7
same,promoter activity interaction Z-score,[5]; [15],2.16 ± 0.27
same,promoter activity interaction Z-score,[5]; [16],7.43 ± 2.3
same,promoter activity interaction Z-score,[5]; [17],5.16 ± 0.16
same,promoter activity interaction Z-score,[5]; [18],8.88 ± 0.31
same,promoter activity interaction Z-score,[5]; [19],5.55 ± 0.44
same,promoter activity interaction Z-score,[5]; [20],3.89 ± 0.063
same,promoter activity interaction Z-score,[5]; [21],4.6 ± 5.3
same,promoter activity interaction Z-score,[5]; [22],3.21 ± 0.23
same,promoter activity interaction Z-score,[5]; [23],2.01 ± 1.6
same,promoter activity interaction Z-score,[6]; [8],-0.0844 ± 0.22
same,promoter activity interaction Z-score,[6]; [9],0.118 ± 0.2
same,promoter activity interaction Z-score,[6]; [10],0.163 ± 0.18
same,promoter activity interaction Z-score,[6]; [11],-0.116 ± 0.24
same,promoter activity interaction Z-score,[6]; [12],0.261 ± 0.11
same,promoter activity interaction Z-score,[6]; [13],0.204 ± 0.1
same,promoter activity interaction Z-score,[6]; [14],0.486 ± 0.39
same,promoter activity interaction Z-score,[6]; [15],0.169 ± 0.29
same,promoter activity interaction Z-score,[6]; [16],0.521 ± 0.032
same,promoter activity interaction Z-score,[6]; [17],0.796 ± 0.022
same,promoter activity interaction Z-score,[6]; [18],0.986 ± 0.72
same,promoter activity interaction Z-score,[6]; [19],0.663 ± 0.23
same,promoter activity interaction Z-score,[6]; [20],1.34 ± 0.14
same,promoter activity interaction Z-score,[6]; [21],2.96 ± 0.38
same,promoter activity interaction Z-score,[6]; [22],2.69 ± 1.1
same,promoter activity interaction Z-score,[6]; [23],-0.0409 ± 0.74
same,promoter activity interaction Z-score,[7]; [8],0.67 ± 0.48
same,promoter activity interaction Z-score,[7]; [9],-0.632 ± 0.36
same,promoter activity interaction Z-score,[7]; [10],-0.116 ± 0.95
same,promoter activity interaction Z-score,[7]; [11],-0.559 ± 0.21
same,promoter activity interaction Z-score,[7]; [12],0.553 ± 0.46
same,promoter activity interaction Z-score,[7]; [13],-0.336 ± 0.28
same,promoter activity interaction Z-score,[7]; [14],0.749 ± 0.87
same,promoter activity interaction Z-score,[7]; [15],2.3 ± 2.1
same,promoter activity interaction Z-score,[7]; [16],1.84 ± 0.19
same,promoter activity interaction Z-score,[7]; [17],2.71 ± 0.84
same,promoter activity interaction Z-score,[7]; [18],1.92 ± 0.38
same,promoter activity interaction Z-score,[7]; [19],2.4 ± 1.6
same,promoter activity interaction Z-score,[7]; [20],1.85 ± 0.094
same,promoter activity interaction Z-score,[7]; [21],0.798 ± 2
same,promoter activity interaction Z-score,[7]; [22],1.4 ± 0.83
same,promoter activity interaction Z-score,[7]; [23],0.494 ± 0.71

# Reference: the supplement of paper PMC12282887
